Source: the supplement of paper PMC9334596
Values joined by “and” are separate entries in the source; they are usually repeats but may differ in a detail not shown here. Equal entries are not always repeated. Whole data set: some 5,300 compounds, median “PER2::LUC luminescence relative to vehicle control” near 0.96, cut for the highest 2% near 1.3. Shown is part of a subset that was picked to be rich in the highest values.

Tested on: mPer2Luc MEF
Test: PER2::LUC luminescence relative to vehicle control (fold of vehicle); higher = higher PER2::LUC reporter signal
Settings: 10 µM
Method in brief: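 Each value gives PER2::LUC luminescence as fold of vehicle control, measured with the ONE-Glo luciferase assay system in mouse embryonic fibroblasts carrying the mPer2Luc reporter. Cells grown in DMEM with 10% FBS at 37 °C and 5% CO2 were seeded at ~3000 per well in 384-well plates. Library compounds were added at 10 μM 48 h later, and readings were taken 24 h and 30 h after treatment.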

| SMILES | PER2::LUC luminescence (time after treatment 24 h) | PER2::LUC luminescence (time after treatment 30 h) |
| --- | --- | --- |
| O=c1[nH]c2ccccc2c2ccccc12 | 1.19 | 0.972 |
| O=C(Nc1ccc(C(=O)O)c(O)c1)c1ccccc1 | 1.03 | 1.13 |
| COc1ccc2cc(CCC(C)=O)ccc2c1 | 1.75 | 1.7 |
| CC(=O)Nc1ccccc1 | 0.881 | 1.21 |
| CCCC[C@@H](C)/C=C(C)/C=C(\C)C(=O)NC1=C[C@@](O)(/C=C/C=C/C=C/C(=O)NC2=C(O)CCC2=O)[C@@H]2O[C@@H]2C1=O | 0.951 | 0.934 |
| CC1=C(/C=C/C(C)=C/C=C/C(C)=C/C=C/C=C(C)/C=C/C=C(C)/C=C/C2=C(C)CCCC2(C)C)C(C)(C)CCC1 | 1.07 | 0.941 |
| CC(=O)OC/C=C(C)/C=C/C=C(C)/C=C/C1=C(C)CCCC1(C)C | 0.964 | 0.832 |
| COc1ccc(S(=O)(=O)Nc2ccccc2CN(C)C/C=C/c2ccc(Cl)cc2)cc1 | 1.02 and 0.909 | 0.939 and 0.913 |
| CCc1c(C(=O)NNC(=O)C(O)c2cc(F)cc(F)c2)ccc(O)c1C (stereo unspecified) | 0.99 | 0.823 |
| CC1=C(/C=C/C(C)=C/C=C/C(C)=C\C(=O)O)C(C)(C)CCC1 | 1.75 and 1.62 and 1.8 | 1.89 and 1.79 and 1.52 |
| Cn1c2ncnc-2c(O)n(C)c1=O | 1.14 | 1.18 |
| O=C(Nc1ccc(C(F)(F)F)cn1)c1cccc2cccnc12 | 1.02 | 1.03 |
| Nc1ccc(NC(=O)c2ccc(C(F)(F)F)cc2)nc1 | 1.01 | 0.976 |
| CC(C(=O)O)c1ccc2c(c1)CC(=O)c1ccccc1S2 (stereo unspecified) | 1.05 | 1.08 |
| NC[C@H]1CC[C@H](C(=O)Oc2ccc(CCC(=O)O)cc2)CC1 | 0.828 | 0.901 |
| CCOc1ccccc1C(N)=O | 1.03 and 0.951 | 0.986 and 0.793 |
| COCCOc1nc(N)c2[nH]c(=O)n(Cc3ccccc3)c2n1 | 1.21 | 1.13 |
| C=CCCCCCCCCCCCC(O)CC(O)CO (stereo unspecified) | 0.967 | 0.789 |
| CC(=O)O[C@H](CC(=O)O)C[N+](C)(C)C | 1.03 | 0.967 |
| CC1(C)[C@@H](O)CC[C@]2(C)[C@H]3C(=O)C=C4[C@H]5C[C@@](C)(C(=O)O)CC[C@]5(C)CC[C@@]4(C)[C@]3(C)CC[C@@H]12 | 0.97 | 0.899 |
| CC(C)CCCC(C)C1CCC2C3CCC4CC(O)CCC4(C)C3CCC12C (stereo unspecified) | 0.978 | 0.951 |
| C[C@@](N)(C(=O)O)c1ccc(C(=O)O)cc1 | 1.01 | 0.938 |

| SMILES | PER2::LUC luminescence (time after treatment 24 h) | PER2::LUC luminescence (time after treatment 30 h) |
| --- | --- | --- |
| c1nc(CC2CCNCC2)c[nH]1 | 0.32 | 0.4 |
| CC(=Cc1ccc(C(=O)O)cc1)c1ccc2c(c1)C(C)(C)CCC2(C)C | 1.66 | 1.52 |
| CCCNC(C)(C)COC(=O)c1ccccc1 | 0.894 | 0.968 |
| CC(=O)Nc1ccc(C(=O)O)cc1 | 1.03 | 0.901 |
| CNc1ccccc1C(=O)N1CCc2c([nH]c3ccccc23)C1=O | 1.56 | 1.79 |
| CC[C@H]1OC(=O)C[C@@H](O)[C@H](C)[C@@H](O[C@@H]2O[C@H](C)[C@@H](O)[C@H](N(C)C)[C@H]2O)[C@@H](CCN2CCCCC2)C[C@@H](C)C(=O)/C=C/C(C)=C/[C@@H]1CN1CCCCC1 | 0.885 | 0.882 |
| Nc1ccc(S(=O)(=O)NCCc2ccccc2)cc1 | 1.03 | 1 |
| COc1ccc(CNC(=O)Nc2ncc([N+](=O)[O-])s2)cc1 | 1.35 | 1.27 |
| CC12CCc3occc3C1CCC13CC(=O)C(CCC12)C3 (stereo unspecified) | 0.996 | 0.94 |
| COC(=O)c1ccc2c(c1)nc(NC(=O)c1ccccc1)n2CCCc1ccccc1 | 1.09 | 0.933 |
| CC(C)c1onc(-c2c(Cl)cccc2Cl)c1COc1ccc(/C=C/c2cccc(C(=O)O)c2)c(Cl)c1 | 1.86 | 2.03 |
| N#Cc1cccc2sc(C(=O)N=C(N)N)cc12 | 1.02 | 1.08 |
| O=C(/C=C/c1ccc(O)c(O)c1)O[C@@H]1C[C@](O)(C(=O)O)C[C@@H](O)[C@H]1O | 1.8 | 1.28 |
| COc1ccc(C(=O)c2ccccc2)c(O)c1 | 1.22 | 1.21 |
| CC1(C)C2CCC1(C(=O)O)C(=O)C2 (stereo unspecified) | 0.998 | 0.954 |
| OC[C@H]1O[C@@H](O[C@@H]2[C@@H](CO)OC(O)(CO)[C@H]2O)[C@H](O)[C@@H](O)[C@H]1O (mixture of isomers) | 1.12 | 1.37 |
| O=C1c2ccccc2C(=O)c2oc(-c3ccccc3)nc21 | 1.15 | 0.538 |
| CCCCOC(=O)OCCCC | 1 | 1.02 |
| N=C(N)NC(=O)c1nc(Cl)c(N)nc1N | 1.32 | 1.12 |
| FC(F)(F)c1ccc(CNc2ccc(Cc3c[nH]c4ncc(Cl)cc34)cn2)cc1 | 0.83 | 0.83 |
| CC(N)(C(=O)O)c1ccc(C(=O)O)cc1 (racemic) | 0.971 | 0.694 |
| COc1cccc(/C=N/N(C(=O)C(F)(F)F)c2ccc(C)cc2C)c1 | 0.818 | 0.768 |

| SMILES | PER2::LUC luminescence (time after treatment 24 h) | PER2::LUC luminescence (time after treatment 30 h) |
| --- | --- | --- |
| C/C=C(/C)C(=O)O[C@H]1CC(C)=CC(=O)[C@@]2(C)CC[C@@](O)(C(C)C)[C@H]12 | 1.01 | 0.988 |
| CNC(=O)c1cc(Oc2ccc(NC(=O)Nc3ccc(Cl)c(C(F)(F)F)c3)c(F)c2)ccn1 | 0.831 and 0.772 | 0.697 and 0.731 |
| CC(C)[C@H](CO)Nc1nc(Sc2cccc(N)c2)c2ncn(C(C)C)c2n1 | 0.582 | 0.686 |
| Nc1ccc(C(=O)O)cc1 | 0.924 and 0.9 | 0.926 and 0.943 |
| Cc1ccccc1-n1c([C@H](C)Nc2nc(N)nc3nc[nH]c23)nc2cccc(C)c2c1=O | 0.801 | 0.66 |
| N=C(NC(=O)c1nc(Cl)c(N)nc1N)Nc1ccccc1 | 1.32 | 1.39 |
| C=CCO/N=C1\c2ccccc2-c2nc(C#N)c(C#N)nc21 | 0.778 | 0.699 |
| CC(C)(O)c1ccc2c(c1)ncn2-c1cccc(-c2ccccc2C#N)c1 | 0.829 | 0.89 |
| CCN(CC)CCOC(=O)c1ccc(N)cc1 | 1.07 and 0.897 | 1.58 and 0.928 |
| Cc1ccccc1CNc1ncnc2c1ncn2[C@@H]1O[C@H](CO)[C@@H](O)[C@H]1O | 1.35 | 1.28 |
| CN1CCC[C@@H]1c1cccnc1.Cc1ccc(C(=O)O[C@H](C(=O)O)[C@@H](OC(=O)c2ccc(C)cc2)C(=O)O)cc1 | 0.873 | 0.978 |
| O=c1c(O)c(-c2ccc(O)cc2)oc2cc(O)cc(O)c12 | 1.01 | 0.989 |
| Cc1c(OCC(F)(F)F)ccnc1C[S+]([O-])c1nc2ccccc2[nH]1 (stereo unspecified) | 1.17 | 1.67 |
| CCC(=O)OCC(=O)[C@@]1(OC(=O)CC)[C@@H](C)C[C@H]2[C@@H]3CCC4=CC(=O)C=C[C@]4(C)[C@@]3(F)[C@@H](O)C[C@@]21C | 0.454 and 0.475 | 1.01 and 0.98 |
| CC(C)CC[C@@H](O)[C@](C)(O)[C@H]1CC[C@@]2(O)C3=CC(=O)[C@]4(O)C[C@@H](O)[C@@H](O)C[C@]4(C)[C@H]3[C@H](O)C[C@]12C | 1.22 | 1.26 |
| COc1cc(C(=O)O[C@H]2C[C@@H]3CC[C@]2(C)C3(C)C)ccc1O | 1.15 | 1.19 |
| O=Nc1c(O)[nH]c2c(Cl)c(Cl)ccc12 | 1.05 | 1.07 |
| NC(=NC12CC3CC(CC(C3)C1)C2)Nc1ccc(I)cc1 | 1.06 | 0.918 |
| COC(=O)C1=C(C)NC(C)=C(C(=O)OCCN(C)Cc2ccccc2)C1c1cccc([N+](=O)[O-])c1 (stereo unspecified) | 1.07 | 0.867 |
| O=c1ccc2cc(O)c(O)cc2o1 | 0.867 | 0.732 |
| Cc1cc(NC(=O)Nc2ccc3c(ccn3C)c2)sn1 | 1.59 | 1.52 |
| CCN1CCN(Cc2ccc(NC(=O)Nc3ccc(Oc4cc(NC)ncn4)cc3)cc2C(F)(F)F)CC1 | 0.107 | 0.14 |

| SMILES | PER2::LUC luminescence (time after treatment 24 h) | PER2::LUC luminescence (time after treatment 30 h) |
| --- | --- | --- |
| N[C@H](C(=O)O)c1ccc(O)c(C(=O)O)c1 | 1.02 | 0.987 |
| COc1cc(C(=O)O)cc(OC)c1O | 1.06 | 1.08 |
| CC/C(=C(\c1ccccc1)c1ccc(OCCN(C)C)cc1)c1ccccc1 | 0.718 and 0.679 | 0.784 and 0.742 |
| O=C(O)[C@@]1(CCCCCCOc2ccc(Cl)cc2)CO1 | 0.936 | 1.01 |
| CC1=C(/C=C/C(C)=C/C=C/C(C)=C/CO)C(C)(C)CCC1 | 1.35 and 1.26 and 1.07 | 1.26 and 1.06 and 1.11 |
| CSc1ccccc1NC(C)=O | 0.972 | 0.93 |
| O=C(O)c1ccccc1Nc1ccccc1 | 1.02 | 0.974 |
| O=C(O)c1cc(=O)c2cc(Cl)ccc2[nH]1 | 0.977 | 0.883 |
| CCCCOC(=O)c1ccc(N)cc1 | 1.06 and 1.09 | 1.28 and 1.2 |
| Nc1ncnc2c1ncn2[C@@H]1O[C@H](COP(=O)(O)O)[C@@H](O)[C@H]1O | 1.22 and 1.13 | 1.14 and 1.05 |
| NCCCC[C@H](NC(=O)[C@@H]1CCCN1C(=O)[C@@H]1CSSC[C@H](N)C(=O)N[C@@H](Cc2ccccc2)C(=O)N[C@@H](Cc2ccccc2)C(=O)N[C@@H](CCC(N)=O)C(=O)N[C@@H](CC(N)=O)C(=O)N1)C(=O)NCC(N)=O | 1.08 | 1.13 |
| CC(COc1ccc(/C=C/c2ccccc2)cc1)[N+](C)(C)C (stereo unspecified) | 0.936 | 1.02 |
| CCOC(=O)C1=C(COCCN)NC(C)=C(C(=O)OC)[C@@H]1c1ccccc1Cl | 0.445 | 0.46 |
| COc1ccc2cc1Oc1ccc(cc1)C[C@@H]1c3cc(c(OC)cc3CCN1C)Oc1c(OC)c(OC)cc3c1[C@H](C2)N(C)CC3 | 0.674 | 0.713 |
| COc1ccc(C(=O)c2ccccc2C(=O)O)c(O)c1 | 1.19 | 0.841 |
| CCOC(=O)c1ccc(O)cc1 | 1.06 and 0.859 | 1.02 and 0.79 |
| CC(Oc1ccccc1)C(=O)N[C@@H]1C(=O)N2[C@@H]1SC(C)(C)[C@@H]2C(=O)O (stereo partly specified) | 1.02 | 0.902 |
| CC1(C)CC(NC(=O)C(=O)Nc2ccc(Cl)cc2)CC(C)(C)N1 | 0.958 | 1 |
| O=C(O)c1ccccc1 | 0.918 | 0.766 |
| Cc1nc2ccccc2n1Cc1ccc(Cl)cc1 | 0.361 | 0.307 |
| O=C1NC(=O)/C(=C/c2ccc3c(c2)OC(F)(F)O3)S1 | 1.31 and 1.12 | 1.42 and 1.06 |
| O=C1/C(=C/c2cc(Br)c(O)c(Br)c2)COC/C1=C\c1cc(Br)c(O)c(Br)c1 | 0.259 | 0.258 |
